The source of these data is PubChem BioAssay (EPA / NIEHS).

Each structure is given as a SMILES string. Several values for one entry are separate records, joined by “and”; a condition that tells them apart may be missing. Equal entries are not always repeated. Inconclusive results are not listed. Activity calls are given as the source filed them. How the source made its calls, unless noted: active means hit-call score of the fitted dose curve at least 0.9, where 1 is the maximum; inconclusive means response in the unintended direction; inactive means score below 0.9.

A short description of test [1]: ATG_GAL4_TRANS: Attagene TRANS-FACTORIAL HepG2 Assay for GAL4 (Internal Marker) (AID 2282976). As to conditions: HepG2 Attagene TRANS GAL4 internal marker reporter. The gist of the method:
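First, HepG2 cells were transfected with reporter units under GAL4-UAS control. Next, they were treated with chemical for 24 h. Finally, RNA was reverse-transcribed, PCR-amplified, FAM-labelled and resolved by capillary electrophoresis, with induction scored against DMSO.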

Test [2] has as its target Oxysterols receptor LXR-alpha (Homo sapiens) (UniProt Q13133). The experiment in a line: ATG_LXRa_TRANS: Attagene TRANS-FACTORIAL HepG2 Assay for human Liver X Receptor alpha (LXRa) (AID 2282980). As to conditions: HepG2 Attagene TRANS reporter, LXRa transactivation. The gist of the method:
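Transfect HepG2 with GAL4-UAS multiplex reporter constructs (TRANS format, chimeric receptor-GAL4); treat 24 h; extract RNA, reverse-transcribe, PCR-amplify, FAM-label, HpaI-digest; resolve fragments by capillary electrophoresis. Upward response vs DMSO.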

Test [3] has as its target Hepatocyte nuclear factor 4-alpha (Homo sapiens) (UniProt P41235). The experiment in a line: ATG_HNF4a_TRANS: Attagene TRANS-FACTORIAL HepG2 Assay for human Hepatocyte Nuclear Factor 4 alpha (HNF4a) (AID 2282982). The conditions noted are these: HepG2 HNF4a transactivation reporter, mRNA readout. The gist of the method: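 Using HepG2 liver cells transfected with GAL4-UAS reporter units, chemical-induced mRNA increases were assessed after 24 hours. Fluorescent RT-PCR fragments were separated by capillary electrophoresis and compared with DMSO negative controls.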

Test [4] concerns the target Nuclear receptor subfamily 4 group A member 2 (Homo sapiens) (UniProt P43354). The experiment in a line: ATG_NURR1_TRANS: Attagene TRANS-FACTORIAL HepG2 Assay for human Nuclear Receptor Related Protein 1 (NURR1) (AID 2282985). The conditions noted are these: HepG2 Attagene TRANS reporter, mRNA readout. The method, boiled down: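 Chimeric NR-Gal4 proteins were expressed in human HepG2 cells bearing GAL4-UAS reporter units, and induced reporter mRNA was quantified 24 h post-dosing by RT-PCR and capillary electrophoresis.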

Test [5] is described as follows: ATG_XTT_Cytotoxicity: Cytotoxicity Assessment in the Attagene TRANS-FACTORIAL HepG2 Assay (AID 2283584). The method, boiled down:
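Cells: human HepG2, transiently transfected with MRTU reporter constructs. Exposure 24 h. Readout: XTT, cell number. Baseline/neg ctrl DMSO; loss-of-signal scored.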

Test [6] in a line: CCTE_Harrill_HTTr_Viability_MCF7: CCTE's 6-hour Cell Viability Assessment for the High-Throughput Transcriptomics (HTTr) Platform, in MCF-7 cells cultured in DMEM + 10% fetal bovine serum, Harrill Lab (AID 2284010; active means hit-call score of the fitted dose curve at least 0.9, where 1 is the maximum; inactive means score below 0.9). The method, boiled down: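 Eight-point concentration series, six-hour exposure. Propidium iodide exclusion imaged to assess membrane integrity as a cytotoxicity readout; bidirectional fitting was done with DMSO as negative control and activity baseline.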

Test [7] has as its target Bile acid receptor (Homo sapiens) (UniProt Q96RI1). The experiment in a line: ATG_IR1_CIS: Attagene CIS-FACTORIAL HepG2 Assay for human Nuclear Receptor Subfamily 1 Group H Member 4 (NR1H4), IR1 submotif (AID 2282946; active means hit-call score of the fitted dose curve at least 0.9, where 1 is the maximum; inactive means score below 0.9). As to conditions: IR1 reporter transcription, actives raise or lower the signal. The method, boiled down: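 Readout: reporter transcript levels by RT-PCR with fluorescent capillary electrophoresis, from HepG2 cells transiently transfected with multiplexed cis-regulated reporters and dosed 24 h. Gain- or loss-of-signal fitted versus DMSO negative control.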

Test [8] deals with Nuclear receptor subfamily 1 group I member 3 (Homo sapiens) (UniProt Q14994). The experiment in a line: ATG_CAR_TRANS: Attagene TRANS-FACTORIAL HepG2 Assay for human Constitutive Androstane Receptor (CAR) (AID 2282969).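 Further: activators raise reporter mRNA above DMSO so AC50 marks induction.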 The conditions noted are these: HepG2 Attagene TRANS-FACTORIAL CAR reporter. The gist of the method:
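Steps: transient transfection of HepG2 with multiple GAL4-UAS reporter units; 24 h compound incubation; RNA isolation, RT-PCR, 6-FAM primer extension, HpaI digest; capillary electrophoresis. Gain-of-signal relative to DMSO negative control.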

In test [9] the target is human Peroxisome Proliferator-activated Receptor delta (PPARd), PPARD (gene 5467) (UniProt Q03181). The test can be described thus: ATG_PPARd_TRANS: Attagene TRANS-FACTORIAL HepG2 Assay for human Peroxisome Proliferator-activated Receptor delta (PPARd) (AID 2283002). The method, boiled down:
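Measured quantity: GAL4-UAS reporter transcript induction in HepG2 after 24 h chemical dosing, with NR-Gal4 chimeras supplied by transient transfection. Detection by RT-PCR and capillary electrophoresis; upward fit against DMSO.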

Test [10] is described as follows: TOX21_p53_BLA_p2_viability: Viability Assessment in the Tox21 HCT-116 p53 Agonism Beta-lactamase Assay, Phase 2 (AID 2283591).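 Further: compound exposure lasted 16 h at 37 °C; actives lower the ATP signal meaning cytotoxicity.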 The method, boiled down:
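HCT-116 p53-bla cells (4000/well) rested 5 h at 37C, then received compounds in DMSO (217-fold dilution) for 16 h at 37C, 5% CO2. After the CCF4 read, CellTiter-Glo was added; ATP luminescence was read after 30 min at room temperature.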

Test [11] is described as follows: TOX21_p53_BLA_p3_viability: Viability Assessment in the Tox21 HCT-116 p53 Agonism Beta-lactamase Assay, Phase 3 (AID 2283593).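 Further: cells exposed to compound for 16 h before reading.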 The gist of the method: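 HCT-116 cells (4000/well) rested 5 h at 37C, then got DMSO compounds by pin tool (217-fold dilution) for 16 h at 37C, 5% CO2. After the bla read, CellTiter-Glo was added and luminescence read at 30 min, room temperature.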

The target in test [12] is Retinoic acid receptor alpha (Homo sapiens) (UniProt P10276). The test can be described thus: ATG_DR5_RAR_CIS: Attagene CIS-FACTORIAL HepG2 Assay for human Retinoic Acid Receptor Alpha (RARE), DR5 submotif (AID 2282934; active means hit-call score of the fitted dose curve at least 0.9, where 1 is the maximum; inactive means score below 0.9). The conditions noted are these: HepG2 Attagene cis-factorial RARE DR5 reporter, mRNA; actives raise or lower the signal. The gist of the method:
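Transfected HepG2 reporter cells are exposed to chemicals for 24 h. Then RNA is extracted and the DR5 element reporter transcript is measured by RT-PCR and capillary electrophoresis, with bidirectional curve fitting relative to DMSO.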

Test [13] addresses Oxysterols receptor LXR-beta (Homo sapiens) (UniProt P55055). The test can be described thus: ATG_LXRb_TRANS: Attagene TRANS-FACTORIAL HepG2 Assay for human Liver X Receptor beta (LXRb) (AID 2282981). As to conditions: HepG2 Attagene TRANS GAL4-LXRb reporter, mRNA. The method, boiled down:
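Liver-derived HepG2 cells transfected with Gal4-responsive reporters were dosed for 24 h. Activation was scored as rise in reporter mRNA, by RT-PCR and capillary electrophoresis, above DMSO baseline.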

In test [14] the target is human RAR-related Orphan Receptor gamma (RORg), RORC (gene 6097) (UniProt P51449). The experiment in a line: ATG_RORg_TRANS: Attagene TRANS-FACTORIAL HepG2 Assay for human RAR-related Orphan Receptor gamma (RORg) (AID 2283011). The method, boiled down:
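First, HepG2 liver cells were transfected with GAL4-UAS-driven reporter constructs and the RORg-Gal4 fusion. Next, they were treated with chemical for 24 h. Finally, reporter mRNA was quantified by RT-PCR and capillary electrophoresis, with upward activity fitted against DMSO.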

The nature of test [15]: TOX21_p53_BLA_p4_viability: Viability Assessment in the Tox21 HCT-116 p53 Agonism Beta-lactamase Assay, Phase 4 (AID 2283597).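 Further: hits lower the luminescence signal meaning cytotoxicity.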 The method, boiled down:
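Readout: ATP luminescence (CellTiter-Glo), measured 30 min after reagent addition at RT. The reagent followed a 2 h CCF4-AM incubation, and the cells had been exposed to compound for 16 h at 37C.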

Test [16] has as its target human Peroxisome Proliferator-activated Receptor alpha (PPARa), PPARA (gene 5465) (UniProt Q07869). The experiment in a line: ATG_PPARa_TRANS: Attagene TRANS-FACTORIAL HepG2 Assay for human Peroxisome Proliferator-activated Receptor alpha (PPARa) (AID 2283001). The method, boiled down: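 Exposure: 24 h, transiently transfected HepG2 cells. Endpoint: GAL4-UAS reporter mRNA, RT-PCR with capillary electrophoresis fluorescence. Baseline: DMSO; increases fitted.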

Test [17] has as its target human RAR-related Orphan Receptor beta (RORb), RORB (gene 6096) (UniProt Q92753). The test can be described thus: ATG_RORb_TRANS: Attagene TRANS-FACTORIAL HepG2 Assay for human RAR-related Orphan Receptor beta (RORb) (AID 2283010). The gist of the method:
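Multiplexed transcription-factor reporter assay: HepG2 cells transiently carrying NR-Gal4/GAL4-UAS constructs, 24 h treatment, mRNA quantified by RT-PCR plus capillary electrophoresis fluorescence; activity scored as induction over DMSO.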

The target of test [18] is Cellular tumor antigen p53 (Homo sapiens) (UniProt P04637). The experiment in a line: TOX21_p53_BLA_p3_ratio: Tox21 HCT-116 p53 Agonism Beta-lactamase Assay, Ratio, Phase 3 (AID 2283596). The method, boiled down: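 Cells were seeded at 4000/well, rested 5 h at 37C, then dosed with DMSO compound solutions (217-fold dilution) for 16 h. CCF4-AM substrate was loaded for 2 h at room temperature, and the 460/530 nm emission ratio was fitted for gain of signal versus DMSO.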
Chain of Cellular tumor antigen p53 (Homo sapiens) (P04637 whole entry, looked up): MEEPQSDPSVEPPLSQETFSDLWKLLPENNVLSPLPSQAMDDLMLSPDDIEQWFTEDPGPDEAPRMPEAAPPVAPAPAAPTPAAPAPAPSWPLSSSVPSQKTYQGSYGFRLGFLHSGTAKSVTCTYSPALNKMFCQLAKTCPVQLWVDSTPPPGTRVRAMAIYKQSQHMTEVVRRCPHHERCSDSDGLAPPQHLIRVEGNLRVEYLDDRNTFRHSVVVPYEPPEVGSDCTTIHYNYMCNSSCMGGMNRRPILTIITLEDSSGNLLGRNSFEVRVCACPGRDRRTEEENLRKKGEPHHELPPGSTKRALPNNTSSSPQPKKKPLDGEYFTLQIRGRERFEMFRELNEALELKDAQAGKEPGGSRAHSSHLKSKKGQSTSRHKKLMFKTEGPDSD

The target in test [19] is human Vitamin D Receptor (VDR), VDR (gene 7421) (UniProt P11473). The experiment in a line: ATG_VDR_TRANS: Attagene TRANS-FACTORIAL HepG2 Assay for human Vitamin D Receptor (VDR) (AID 2283022). The gist of the method:
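Steps: transfect HepG2 with GAL4-UAS-driven reporter constructs; dose compounds 24 h; isolate RNA, reverse-transcribe, PCR-amplify with 6-FAM-labelled primer extension and HpaI digestion; quantify fragments by capillary electrophoresis relative to DMSO.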

Test [20] concerns the target Nuclear receptor subfamily 1 group I member 2 (Homo sapiens) (UniProt O75469). The experiment in a line: ATG_PXR_TRANS: Attagene TRANS-FACTORIAL HepG2 Assay for human Pregnane X Receptor (PXR) (AID 2283008). The method, boiled down: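 Transient HepG2 transfectants carrying multiplexed reporter transcription units; PXR activity read through a Gal4 chimera. 24 h exposure. RT-PCR/CE fluorescence; upward curve fit referenced to DMSO.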

Chain of Bile acid receptor (Homo sapiens) (Q96RI1 whole entry, looked up): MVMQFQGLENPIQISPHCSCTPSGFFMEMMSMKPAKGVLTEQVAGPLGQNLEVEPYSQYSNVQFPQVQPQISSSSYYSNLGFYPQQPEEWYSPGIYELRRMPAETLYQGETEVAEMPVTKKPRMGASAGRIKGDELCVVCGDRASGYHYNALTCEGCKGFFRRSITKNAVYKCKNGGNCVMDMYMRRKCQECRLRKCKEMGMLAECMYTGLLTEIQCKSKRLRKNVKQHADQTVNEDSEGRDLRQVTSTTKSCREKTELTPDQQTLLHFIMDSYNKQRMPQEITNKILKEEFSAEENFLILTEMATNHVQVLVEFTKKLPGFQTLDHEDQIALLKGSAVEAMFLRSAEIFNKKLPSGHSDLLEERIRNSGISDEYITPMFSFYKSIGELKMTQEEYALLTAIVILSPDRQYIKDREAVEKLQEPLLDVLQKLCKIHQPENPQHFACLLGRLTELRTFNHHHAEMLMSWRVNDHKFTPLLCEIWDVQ
Chain of Nuclear receptor subfamily 1 group I member 3 (Homo sapiens) (Q14994 whole entry, looked up, the tested form may be a part): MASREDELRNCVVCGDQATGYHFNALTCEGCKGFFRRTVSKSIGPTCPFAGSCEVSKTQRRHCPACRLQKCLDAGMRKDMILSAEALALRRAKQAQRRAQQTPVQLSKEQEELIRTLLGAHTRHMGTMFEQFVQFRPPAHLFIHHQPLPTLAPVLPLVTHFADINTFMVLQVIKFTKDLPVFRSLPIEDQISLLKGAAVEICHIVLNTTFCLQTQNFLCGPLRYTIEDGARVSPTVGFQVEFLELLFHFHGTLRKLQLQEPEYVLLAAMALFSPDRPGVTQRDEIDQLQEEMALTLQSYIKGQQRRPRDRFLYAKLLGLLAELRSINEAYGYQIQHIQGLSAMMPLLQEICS
Chain of Hepatocyte nuclear factor 4-alpha (Homo sapiens) (P41235 whole entry, looked up, the tested form may be a part): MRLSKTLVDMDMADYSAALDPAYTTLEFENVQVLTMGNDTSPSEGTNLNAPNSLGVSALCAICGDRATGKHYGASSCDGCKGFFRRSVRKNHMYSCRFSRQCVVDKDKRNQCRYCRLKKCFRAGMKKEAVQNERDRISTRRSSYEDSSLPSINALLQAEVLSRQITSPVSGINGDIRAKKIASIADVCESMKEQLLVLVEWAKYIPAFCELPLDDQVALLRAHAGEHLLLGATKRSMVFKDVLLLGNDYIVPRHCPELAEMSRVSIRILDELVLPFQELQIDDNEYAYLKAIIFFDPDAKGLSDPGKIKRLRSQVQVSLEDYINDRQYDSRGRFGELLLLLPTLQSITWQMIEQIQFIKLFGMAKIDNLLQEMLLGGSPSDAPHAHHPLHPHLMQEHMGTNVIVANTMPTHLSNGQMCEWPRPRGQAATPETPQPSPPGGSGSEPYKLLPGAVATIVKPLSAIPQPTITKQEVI
Chain of Retinoic acid receptor alpha (Homo sapiens) (P10276 whole entry, looked up): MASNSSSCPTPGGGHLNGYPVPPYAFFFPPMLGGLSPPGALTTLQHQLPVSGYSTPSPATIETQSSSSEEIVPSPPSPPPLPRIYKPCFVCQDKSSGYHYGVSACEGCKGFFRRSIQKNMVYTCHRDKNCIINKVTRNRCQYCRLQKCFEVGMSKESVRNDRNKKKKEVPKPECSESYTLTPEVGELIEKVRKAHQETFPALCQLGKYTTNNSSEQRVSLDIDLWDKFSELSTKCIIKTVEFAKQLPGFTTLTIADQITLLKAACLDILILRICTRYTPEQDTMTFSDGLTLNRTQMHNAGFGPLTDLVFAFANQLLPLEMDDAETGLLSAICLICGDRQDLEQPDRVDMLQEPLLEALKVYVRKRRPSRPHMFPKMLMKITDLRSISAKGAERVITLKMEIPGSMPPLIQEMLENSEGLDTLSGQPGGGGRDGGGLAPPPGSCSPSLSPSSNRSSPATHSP
Chain of human Peroxisome Proliferator-activated Receptor delta (PPARd), PPARD (gene 5467) (Q03181 whole entry, looked up, the tested form may be a part): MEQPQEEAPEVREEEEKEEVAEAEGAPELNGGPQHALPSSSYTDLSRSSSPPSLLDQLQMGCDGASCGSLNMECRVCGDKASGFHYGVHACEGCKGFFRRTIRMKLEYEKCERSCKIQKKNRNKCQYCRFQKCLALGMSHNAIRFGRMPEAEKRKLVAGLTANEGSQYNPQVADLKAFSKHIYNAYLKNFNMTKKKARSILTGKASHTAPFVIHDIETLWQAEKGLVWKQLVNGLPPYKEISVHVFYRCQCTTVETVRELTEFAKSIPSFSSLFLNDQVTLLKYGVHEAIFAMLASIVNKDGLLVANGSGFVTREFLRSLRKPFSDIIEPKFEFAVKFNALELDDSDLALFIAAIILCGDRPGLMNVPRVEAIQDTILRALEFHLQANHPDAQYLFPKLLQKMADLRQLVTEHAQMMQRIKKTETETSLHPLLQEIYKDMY
Chain of Nuclear receptor subfamily 4 group A member 2 (Homo sapiens) (P43354 whole entry, looked up, the tested form may be a part): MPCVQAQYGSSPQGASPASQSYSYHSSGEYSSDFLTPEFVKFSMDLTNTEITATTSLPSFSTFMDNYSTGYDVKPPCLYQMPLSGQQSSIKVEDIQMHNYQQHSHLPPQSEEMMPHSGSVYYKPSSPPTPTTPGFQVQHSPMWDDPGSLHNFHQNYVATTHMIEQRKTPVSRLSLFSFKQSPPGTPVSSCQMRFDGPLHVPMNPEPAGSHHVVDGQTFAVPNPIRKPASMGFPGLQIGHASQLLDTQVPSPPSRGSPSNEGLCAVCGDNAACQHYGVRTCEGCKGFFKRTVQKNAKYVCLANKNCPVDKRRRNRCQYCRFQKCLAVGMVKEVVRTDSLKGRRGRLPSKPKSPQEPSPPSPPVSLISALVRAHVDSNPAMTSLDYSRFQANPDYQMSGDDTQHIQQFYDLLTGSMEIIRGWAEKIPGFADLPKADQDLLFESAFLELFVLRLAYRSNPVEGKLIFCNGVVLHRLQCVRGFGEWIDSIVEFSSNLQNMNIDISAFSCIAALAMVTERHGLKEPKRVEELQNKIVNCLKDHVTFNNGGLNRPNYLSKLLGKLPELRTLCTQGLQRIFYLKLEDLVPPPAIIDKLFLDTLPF
Chain of Oxysterols receptor LXR-alpha (Homo sapiens) (Q13133 whole entry, looked up, the tested form may be a part): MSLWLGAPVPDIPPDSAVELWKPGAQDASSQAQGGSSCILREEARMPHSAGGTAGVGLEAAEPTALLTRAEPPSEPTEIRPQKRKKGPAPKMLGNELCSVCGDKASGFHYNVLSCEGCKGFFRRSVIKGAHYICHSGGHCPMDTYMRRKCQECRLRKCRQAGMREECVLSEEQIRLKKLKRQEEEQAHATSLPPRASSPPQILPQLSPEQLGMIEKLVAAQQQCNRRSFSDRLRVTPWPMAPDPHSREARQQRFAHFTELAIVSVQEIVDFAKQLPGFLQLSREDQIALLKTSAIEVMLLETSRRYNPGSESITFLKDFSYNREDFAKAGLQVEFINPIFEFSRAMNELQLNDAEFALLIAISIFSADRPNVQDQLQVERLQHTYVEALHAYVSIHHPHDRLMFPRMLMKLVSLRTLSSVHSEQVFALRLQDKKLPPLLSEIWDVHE
Chain of human Peroxisome Proliferator-activated Receptor alpha (PPARa), PPARA (gene 5465) (Q07869 whole entry, looked up, the tested form may be a part): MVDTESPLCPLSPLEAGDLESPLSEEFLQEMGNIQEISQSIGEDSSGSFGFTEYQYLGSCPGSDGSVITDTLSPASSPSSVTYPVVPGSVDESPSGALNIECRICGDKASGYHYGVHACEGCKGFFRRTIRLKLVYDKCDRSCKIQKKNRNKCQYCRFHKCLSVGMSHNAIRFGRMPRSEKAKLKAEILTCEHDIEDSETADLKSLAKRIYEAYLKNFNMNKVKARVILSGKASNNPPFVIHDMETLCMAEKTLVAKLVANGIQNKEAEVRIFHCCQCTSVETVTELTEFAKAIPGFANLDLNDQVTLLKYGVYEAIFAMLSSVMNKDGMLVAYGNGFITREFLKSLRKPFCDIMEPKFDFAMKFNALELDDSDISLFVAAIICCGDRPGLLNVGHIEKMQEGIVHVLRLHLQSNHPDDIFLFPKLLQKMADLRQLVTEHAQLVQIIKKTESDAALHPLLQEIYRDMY
Chain of Oxysterols receptor LXR-beta (Homo sapiens) (P55055 whole entry, looked up, the tested form may be a part): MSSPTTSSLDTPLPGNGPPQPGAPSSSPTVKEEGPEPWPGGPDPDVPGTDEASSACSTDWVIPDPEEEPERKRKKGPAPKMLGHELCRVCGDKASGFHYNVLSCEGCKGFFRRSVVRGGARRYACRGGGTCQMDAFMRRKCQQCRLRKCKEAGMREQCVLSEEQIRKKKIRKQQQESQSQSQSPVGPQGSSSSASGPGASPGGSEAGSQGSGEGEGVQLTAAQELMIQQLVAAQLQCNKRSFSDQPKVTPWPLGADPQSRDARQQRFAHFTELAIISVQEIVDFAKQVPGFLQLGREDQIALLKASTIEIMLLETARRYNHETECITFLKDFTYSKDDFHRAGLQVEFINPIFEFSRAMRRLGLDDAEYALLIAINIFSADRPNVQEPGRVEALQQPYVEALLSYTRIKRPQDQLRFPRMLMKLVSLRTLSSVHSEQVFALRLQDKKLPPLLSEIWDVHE

Regarding `COc1ncc(F)c2nc(S(=O)(=O)Nc3c(F)cccc3F)nn12`, the compound was called inactive in test [1], in test [2], in test [3], in [4], in test [5] and in test [6].
In the case of `COCC(=O)N(c1c(C)cccc1C)N1CCOC1=O`, the compound was called inactive in [7], in test [8], in test [1], in [3], in test [9] and in [10]. For the same compound, the compound was classed as inactive in [11].
Take `C=C(Cl)Cl`: the call in test [12], in test [8], in test [1], in [2], in test [13] and in [3] was inactive. Moreover, the outcome in test [4], in test [9], in [14], in test [5], in [10] and in test [15] was inactive.
In the case of `O=C(O)CCCc1ccc(N(CCCl)CCCl)cc1`, the call in test [7], in [1], in test [4], in test [16], in test [9] and in test [17] was inactive. For the same compound, the call in [5], in test [11], in test [15] and in test [6] was inactive. Also, in test [18], the AC50 was 43.5 µM (active) and 42.8 µM (active) and 23 µM (active).
On to `C=CC(=O)OC`, for which the result in test [12], in [7], in test [8], in test [1], in [13] and in [3] was inactive. Also, the compound was called inactive in test [4], in [16], in [14], in [19], in [10] and in test [11].
For the compound `Cc1ccc(OP(=O)(Oc2ccc(C)cc2)Oc2ccc(C)cc2)cc1` (tested in a mixture with another compound), the result in [12], in test [5], in [10], in test [18], in [15] and in [6] was inactive. Moreover, in test [20], the AC50 was 596 nM (active).

As usually defined, the AC50 is the midpoint of the concentration-response curve, whichever way the signal moves.
